Active and inactive are the calls of the source. Rule for the calls: active = hit-call score of the fitted dose curve at least 0.9, where 1 is the maximum; inactive = score below 0.9.
Read-out: Epidermal growth factor receptor (EGFR), EGFR (gene 1956)
Assay: BSK_hDFCGF_EGFR: BioMAP Diversity Plus: hDFCGF Assay for Epidermal growth factor receptor (EGFR) Biomarker Activity (AID 2283057)
Settings: primary human foreskin fibroblasts; actives raise or lower the signal
Procedure: BSK_hDFCGF is a cell-based, multiplexed-readout assay that uses foreskin fibroblast, a human skin primary cell, with measurements taken at 24 hours after chemical dosing in a 96-well plate.BSK_hDFCGF_EGFR is an assay component measured in the BSK_hDFCGF assay. It measures EGFR antibody related to regulation of gene expression using ELISA technology.Data from the assay component BSK_hDFCGF_EGFR was analyzed into 1 assay endpoint. This assay endpoint, BSK_hDFCGF_EGFR, was analyzed with bidirectional fitting relative to DMSO as the negative control and baseline of activity. Using a type of binding reporter, gain or loss-of-signal activity can be used to understand changes in the signaling as they relate to the gene EGFR. Furthermore, this assay endpoint can be referred to as a primary readout, because this assay has produced multiple assay endpoints where this one serves a signaling function. To generalize the intended target to other relatable targets, this assay endpoint is annotated to the kinase intended target family, where the subfamily is receptor tyrosine kinase.
The levels of cell surface (or secreted, indicated by the prefix "s") biomarker endpoints were measured by ELISA. Overt cytotoxicity to cells in confluent adherent cultures (all systems other than the BT system) was assessed by measuring total protein levels using sulforhodamine B (SRB) staining in parallel cultures at the time of biomarker measurements, indicated as SRB endpoints. For proliferation assays for adherent cell types, individual cell types are cultured at sub-confluence and relative cell numbers quantified by SRB staining at time points optimized for each system (48 h: 3C and CASM3C systems; 72 h: BT and HDF3CGF systems; 96 h: SAg system). SRB was performed by staining cells with 0.1% SRB after fixation with 10% TCA and reading wells at 560 nm.Viability and proliferation of PBMC (T cells) was quantified by Alamar Blue reduction for the SAg and BT systems. For PBMC viability (referred to as PBMC Cytotoxicity within the assay endpoint names), cells were plated (75,000/well in a 96-well plate) and then chemical samples added for 1 h before addition of activators, SEB and TSST-1 (20 ng/mL final concentration each). Cells were incubated for 90 h. Then, Alamar Blue (20 uL/well) (Invitrogen, Cat DAL1100) was added for 6 h, and the plates were read with a fluorescence microplate reader at 546/580 nm (excitation/emission). For PBMC proliferation, cells were plated and activated as above but incubated for only 16 h prior to addition of Alamar Blue. Plates were read after 6 h.

| Structure (SMILES) | outcome |
| --- | --- |
| Oc1ccc(O)cc1 | inactive |
| O=C(Oc1ccccc1)c1cccc(C(=O)Oc2ccccc2)c1 | inactive |
| NC1CCCCC1 | inactive |
| Nc1nc(=S)c2[nH]cnc2[nH]1 | inactive |
| O=NO | inactive |
| CC(COCC(C)OC(=O)c1ccccc1)OC(=O)c1ccccc1 (stereo not given) | inactive |
| CCCCCCCCCC[N+](C)(C)[O-] | inactive |
| CCCC(=O)O | inactive |
| O=C1NC(=O)C(c2ccccc2)(c2ccccc2)N1 | inactive |
| CC(C)(O)c1ccc(CNC(=O)c2cccnc2Oc2ccc(F)cc2)cc1 | inactive |
| Cc1ccc(C(C)(C)C)c(O)c1 | inactive |
| Cn1cnc2c1c(=O)[nH]c(=O)n2C | inactive |
| O=C1CCCCC1 | inactive |
| CCCC[C@H]1CN(CC2CCOCC2)C(=O)OC12CCN(C1(C)CCN(C(=O)c3c(C)ncnc3C)CC1)CC2 | inactive |
| Cc1cc(Cc2ccc(N)c(C)c2)ccc1N | inactive |
| COC(=O)CCC(=O)OC | inactive |
| CCCCCCCC(=O)OC | inactive |
| O=C(O)c1[nH]n(-c2ccc(S(=O)(=O)O)cc2)c(=O)c1N=Nc1ccc(S(=O)(=O)O)cc1 | inactive |
| NC=O | inactive |
| Cc1ccc(-c2cc(C(F)(F)F)nn2-c2ccc(S(N)(=O)=O)cc2)cc1 | inactive |

| Structure (SMILES) | outcome |
| --- | --- |
| Nc1nc(Cl)nc2c1ncn2[C@H]1C[C@H](O)[C@@H](CO)O1 | inactive |
| C=CCCCCCCCCCCCC | inactive |
| NC(=Nc1ccccc1)Nc1ccccc1 | inactive |
| C/C=C/c1ccc(OC)cc1 | inactive |
| COc1ccc(C(=O)Nc2nc3ccccc3c(NCc3ccccc3)c2C#N)cc1 | inactive |
| CC1=C(C)S(=O)(=O)CCS1(=O)=O | inactive |
| CC(=O)OC1CC(C)OC(C)O1 (stereo not given) | inactive |
| CC(C)COC(=O)CCCCC(=O)OCC(C)C | inactive |
| N[C@@H](Cc1c[nH]c2ccccc12)C(=O)O | inactive |
| CCc1cc(C2=C(C(=O)O)N(c3ccccc3C(F)(F)F)S(=O)(=O)c3ccccc32)cc2c1OCO2 | inactive |
| CC(=O)CC(c1ccccc1)c1c(O)c2ccccc2oc1=O (stereo not given) | inactive |
| OCC(O)CO | inactive |
| Cc1cc(SC2=C(O)C[C@@](CCc3ccc(N)cc3)(C(C)C)OC2=O)c(C(C)(C)C)cc1CO | inactive |
| S=c1[nH]c2ccccc2s1 | inactive |
| CCc1nc(N)nc(N)c1-c1ccc(Cl)cc1 | inactive |
| Cc1cn([C@H]2C=C[C@@H](CO)O2)c(=O)[nH]c1=O | inactive |
| c1ccc2occc2c1 | inactive |
| COc1ccc(OC(F)(F)F)cc1CN[C@H]1CCCN[C@H]1c1ccccc1 | inactive |
| CCCCC(CC)COC(=O)CCCCCCCC(=O)OCC(CC)CCCC (stereo not given) | inactive |
| C=CCc1ccc(OC)c(OC)c1 | inactive |
